Reference: PubChem BioAssay AID624156 (Broad Institute, 2012)
Hit rate of the full screen: of about 46,000 compounds, about 900 (2%) were called active. About 1% were inconclusive and are not listed. This is one part of a sample in which actives are shown more often than they occur. Rule as the data show it: active = ROS induction above about 79% (passing the limit was not always enough); inconclusive = no clear call, values can overlap the other calls.

Assay: ROS inducers in U2OS cancer cells, primary screen, cell-based, H2DCF-DA fluorescence (AID 624156);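 also: 0% = DMSO vehicle median and 100% = reference compound median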
Details: at 10 µM, stronger effect = higher value

SMILES | ROS induction (% of piperlongumine)
O=C1CSc2ccccc2N1Cc1ccc(Cl)cc1 | 2.65% (inactive)
C=CCN(C(=O)Cc1ccc(OC)cc1)c1nnc(-c2ccc(Cl)cc2)s1 | -4.96% (inactive)
CC(C)C1N=C2c3ccccc3N=C(SCC(=O)c3ccc(Br)cc3)N2C1=O (stereo unspecified) | 63.2% (inactive)
c1ccc(Cn2c3ccccc3c3nnc(SCc4ccc5nonc5c4)nc32)cc1 | 21.9% (inactive)
Cc1cc(-c2cccs2)c2c(N)c(C(=O)c3ccccc3)sc2n1 | 95.7% (active)
C[C@@H]1CN([C@H](C)CO)C(=O)c2cccc(NS(=O)(=O)c3ccc(F)cc3)c2O[C@H]1CN(C)Cc1ccc(Oc2ccccc2)cc1 | 102% (active)
Cc1noc(C)c1NC(=O)N(C)C[C@H]1Oc2ccc(NC(=O)C3CCCCC3)cc2CC(=O)N([C@@H](C)CO)C[C@H]1C | -5.41% (inactive)
COc1ccc(C#Cc2ccc3c(c2)[C@]2(C(=O)N3)[C@H](c3ccccc3OCCO)N3[C@H](c4ccccc4)[C@H](c4ccccc4)OC(=O)[C@H]3[C@@H]2C(=O)N2CCCCCCC2)cc1 | -14.4% (inactive)
CC(C)(C)C(=O)CSc1nc2ccccc2c(=O)n1CC1CC1 | 120% (active)
C[C@H]1CN([C@@H](C)CO)C(=O)c2cccc(NS(=O)(=O)c3ccc(Cl)cc3)c2O[C@@H]1CN(C)Cc1ccc(Oc2ccccc2)cc1 | 23.2% (inactive)
O=C(Oc1c(Br)cc(Br)c2cccnc12)N1CCOCC1 | 3.35% (inactive)
C[C@H](CO)N1C[C@H](C)[C@H](CN(C)C(=O)NC2CCCC2)Oc2ncc(-c3ccc(F)cc3)cc2C1=O | 14.3% (inactive)
CCc1cccc(O[C@@H]2O[C@@H]3COC(c4ccccc4)O[C@H]3[C@H](O)[C@H]2NC(C)=O)c1 (stereo partly specified) | -15.2% (inactive)
C=CC[C@]1(C(=O)NCC(O)CO)N=C(c2ccc(OCCCO)cc2)O[C@H]1c1ccccc1 (stereo partly specified) | 30.5% (inactive)
[N-]=[N+]=Nc1ccccc1C[C@@]1(C(=O)NCc2ccccc2)N=C(c2ccc(OCCCO)cc2)O[C@@H]1c1ccccc1 | 30.8% (inactive)
CCc1cccc(NS(=O)(=O)c2cc(Br)cc3c2N(C(=O)C2CC2)CC3)c1 | 31.7% (inactive)
CNC(=O)NC(=O)CSc1ncnc2sc(-c3ccccc3)cc12 | 5.81% (inactive)
CN1CCN(CC(O)COc2ccc3ccccc3c2)CC1 (stereo unspecified) | -2.48% (inactive)
COC(=O)c1sccc1NC(=O)Cc1noc2ccc(C)cc12 | -3.41% (inactive)
Cc1nnc(SCc2cc(=O)[nH]c(N3CCN(Cc4ccccc4)CC3)n2)s1 | -2.67% (inactive)
CC(CN1CCCC1)OC(=O)c1cc(C(C)(C)C)cc(C(C)(C)C)c1 (stereo unspecified) | 21.6% (inactive)
CC(=O)Nc1ccc(Nc2c3c4c(cccc4[nH]c2=O)C(=O)c2ccccc2-3)cc1 | 105% (active)

SMILES | ROS induction (% of piperlongumine)
Cc1ccccc1NC(=O)NC(=O)CC#N | -16.4% (inactive)
COc1ccc(CCNC(=O)c2cc3ccccc3c(=O)o2)cc1OC | 19.8% (inactive)
Cn1c(=O)c2c(nc(SCC(=O)Nc3ccccc3F)n2Cc2ccccc2)n(C)c1=O | 11.1% (inactive)
C=C1C(=O)O[C@H]2C3=C(C)C[C@H](OC(C)=O)C[C@]3(C)CC[C@@H]12 | 210% (active)
CC(C)NC(=O)c1ccc2c(c1)N(Cc1ccccc1)C(=O)CS2 | -7.88% (inactive)
CC1CCN(S(=O)(=O)c2ccc(Cl)c(C(=O)Nc3ccccc3[N+](=O)[O-])c2)CC1 | -11.1% (inactive)
COC(=O)c1c(C)nc(C)c(C(=O)OC)c1-c1csc(S(=O)(=O)/N=C/N(C)C)c1 | -10.2% (inactive)
C[C@H]1CN([C@@H](C)CO)C(=O)Cc2cc(NS(=O)(=O)c3cccs3)ccc2O[C@H]1CN(C)Cc1ccncc1 | -8.79% (inactive)
O=C(Nc1cccc(-c2nc3ccccc3o2)c1)c1ccc(Br)cc1 | 4.05% (inactive)
COc1ccc(C=NCc2ccc(OC)c(OC)c2)cc1OC | 12.4% (inactive)
CCOC(=O)c1nnn2c3ccccc3c(=O)n(C)c12 | 38.4% (inactive)
Cc1cc(C(C)(C)C)cc(S(=O)(=O)Nc2ccc(C(=O)N3CCC(C)CC3)cc2)c1C | 5.57% (inactive)
Cc1noc(C)c1NC(=O)NCc1ccc2c(c1)OCO2 | -1.2% (inactive)
CCOC(=O)c1c(C)nn(-c2ncccc2NC(=O)CCC(=O)O)c1C | -11.2% (inactive)
CCC(C(=O)Nc1ccc(OC)c(OC)c1)n1c(C)c2cnn(-c3ccccc3)c(=O)c2c1C (stereo unspecified) | 6.12% (inactive)
O=C1N(CCS(=O)(=O)c2ccccc2)Cc2ccccc2[C@H]2OC(c3ccc(OCCCO)cc3)=N[C@@]12CCS(=O)(=O)c1ccccc1 | 141% (active)
C[C@@H]1CN([C@H](C)CO)C(=O)Cc2cc(NC(=O)Nc3ccccc3)ccc2O[C@@H]1CN(C)Cc1ccc(C(F)(F)F)cc1 | 23.2% (inactive)
O=C(NC1CCCCCCC1)c1cccs1 | -3.89% (inactive)
Nc1ncnc2nc(N3CCCCC3)[nH]c12 | -11.8% (inactive)
CC1CCN(C(=O)CCNS(=O)(=O)c2cccc3nsnc23)CC1 | -19.6% (inactive)
COc1cccc(-c2cnc3c(c2)C(=O)N([C@H](C)CO)C[C@H](C)[C@H](CN(C)Cc2ccncc2)O3)c1 | 32.7% (inactive)
C[C@H](CO)N1C[C@H](C)[C@H](CN(C)C(=O)Nc2ccc(C(F)(F)F)cc2)Oc2ccc(NC(=O)Nc3ccccc3)cc2C1=O | 84% (active)

SMILES | ROS induction (% of piperlongumine)
Cn1c(=O)c2c(nc(SCC(=O)NC(C)(C)C)n2Cc2ccccc2F)n(C)c1=O | 0.779% (inactive)
C[C@@H]1CN([C@@H](C)CO)C(=O)c2cc(NC(=O)Cc3ccccc3)ccc2O[C@H]1CN(C)Cc1ccc(Cl)c(Cl)c1 | 44.7% (inactive)
Cc1ccc2c(Sc3ccc(Cl)cc3)c(C(=O)NC3CCCC3)[nH]c2c1 | -12.5% (inactive)
Cc1cccc(NC(=S)N2CCn3cccc3C2c2cccs2)c1 (stereo unspecified) | -3.68% (inactive)
C[C@@H]1CN([C@H](C)CO)C(=O)Cc2cc(NS(=O)(=O)c3cn(C)cn3)ccc2O[C@@H]1CN(C)C(=O)Nc1ccccc1 | -5.68% (inactive)
Cc1ccc(Nc2nc(C)cc(C)c2C(N)=O)cc1 | 19.7% (inactive)
Cc1ccc(S(=O)(=O)N(CC(=O)Nc2ccc3c(c2)OCCO3)C2CCCCC2)cc1 | 7.86% (inactive)
Cc1c(C(=O)N(Cc2ccccc2)Cc2cccnc2)cnn1-c1ccc(F)cc1 | -9.45% (inactive)
C[C@H]1CN([C@@H](C)CO)C(=O)Cc2cc(NS(=O)(=O)c3cccs3)ccc2O[C@@H]1CN(C)Cc1ccc(Oc2ccccc2)cc1 | 92.6% (active)
O=C(N/N=C/c1cc(F)ccc1O)c1ccccc1O | -13.6% (inactive)
O=C1O[C@@H](c2ccccc2)[C@@H](c2ccccc2)N2[C@@H](c3ccccc3OCCO)[C@]3(C(=O)Nc4ccccc43)[C@@H](C(=O)N3CCCCCCC3)[C@H]12 | 108% (active)
Cc1cc(Nc2ccc(Cl)cc2)c2ccccc2n1 | 6.49% (inactive)
Cc1noc(C)c1NC(=O)N(C)C[C@H]1Oc2ccc(NC(=O)Nc3ccc(C(F)(F)F)cc3)cc2CC(=O)N([C@@H](C)CO)C[C@@H]1C | 87.8% (active)
COc1ccccc1N(CC(=O)Nc1ccc(C(F)(F)F)cc1)S(C)(=O)=O | 4.82% (inactive)
O=C(N1CCCc2ccccc21)N1c2ccccc2Sc2ccccc21 | -12.4% (inactive)
Cc1noc(C)c1NC(=O)Nc1ccc2c(c1)C(=O)N([C@H](C)CO)C[C@@H](C)[C@H](CN(C)Cc1ccncc1)O2 | -4.05% (inactive)
C=CCn1c(=S)sc2c(SCC(=O)N3CCc4ccccc43)ncnc21 | -9.07% (inactive)
Cc1ccc2nc(Nc3ccccc3)cc(C)c2c1 | 178% (active)
Cn1c(=NC(=O)CCOc2ccccc2)sc2cc(Br)ccc21 | 1.27% (inactive)
O=C(Nc1nccs1)C1CCCN(C(=O)c2cnn(-c3ccccc3)c2-n2cccc2)C1 (stereo unspecified) | 4.87% (inactive)
CCCC(O)C#Cc1cnc2c(c1)C(=O)N([C@H](C)CO)C[C@H](C)[C@H](CN(C)S(=O)(=O)c1ccc(C#N)cc1)O2 (stereo partly specified) | -0.235% (inactive)
CC(C)OC(=O)C1=c2s/c(=C\c3cccnc3)c(=O)n2C(N)=C(C#N)C1c1cccnc1 (stereo unspecified) | 104% (active)

SMILES | ROS induction (% of piperlongumine)
C[C@@H]1CN([C@@H](C)CO)C(=O)Cc2cc(NC(=O)Cc3ccccc3)ccc2O[C@@H]1CN(C)Cc1ccc(Oc2ccccc2)cc1 | 115% (active)
CCc1ccc(OCC(N)=O)cc1 | 18.8% (inactive)
C[C@H]1CN([C@@H](C)CO)C(=O)c2cc(NC(=O)Cc3cn(C)c4ccccc34)ccc2O[C@@H]1CN(C)Cc1ccc(Cl)c(Cl)c1 | 118% (active)
COc1ccc(C2C(C(=O)N(C)c3ccc(C(C)C)cc3)CC(=O)N2c2ccc(OC)cc2)cc1 (stereo unspecified) | 16.7% (inactive)
CNC[C@H]1Oc2ccc(NS(=O)(=O)c3cn(C)cn3)cc2C(=O)N([C@@H](C)CO)C[C@@H]1C | 5.85% (inactive)
COC(=O)[C@@]1(CCS(=O)(=O)c2ccccc2)N=C(c2ccc(OCCCO)cc2)O[C@H]1c1ccccc1N=[N+]=[N-] | 33.1% (inactive)
O=C(CCCCCCC(=O)Nc1ccccc1O)N/N=C/c1ccc(C(F)(F)F)cc1 | 7.34% (inactive)
C[C@@H]1CN([C@H](C)CO)C(=O)c2cc(NC(=O)NC3CCCCC3)ccc2O[C@H]1CN(C)S(C)(=O)=O | -3.72% (inactive)
CCC/C=C/C(=O)OC1C(O)C23C(O)OC4(CCC5C6(C)CCC(OC7OC(C(=O)O)C(O)C(OC8OC(CO)C(O)C(O)C8OC8OC(C)C(O)C(O)C8OC8OCC(O)C(O)C8O)C7OC7OC(CO)C(O)C(O)C7O)C(C)(C)C6CCC5(C)C4(C)CC2OC(C)=O)C3CC1(C)C (stereo unspecified) | -31.6% (inactive)
COC(=O)c1ccccc1NC(=O)CSc1n[nH]c(-c2ccncc2)n1 | -0.326% (inactive)
COc1ccc(C=Nc2ccc(C(C)(C)C)cc2)cc1 | -6.06% (inactive)
C[C@@H]1CN([C@H](C)CO)C(=O)Cc2cc(NC(=O)Cn3cnnn3)ccc2O[C@@H]1CN(C)S(=O)(=O)c1ccc(F)cc1 | 3.99% (inactive)
COC(=O)c1ccc(-c2ccco2)n1CC(=O)NC1CCCC1 | -2.05% (inactive)
Cn1nnc(NC(=O)COc2ccc(Cl)cc2Cl)n1 | -1.96% (inactive)
O=C(NCc1cccnc1)c1cnn2c(C(F)F)cc(-c3ccccc3)nc12 | 170% (active)
Brc1ccc(CSc2c[nH]c3ccccc23)cc1 | -17.1% (inactive)
CCCn1c2ccccc2c2nnc(SCC(=O)Nc3cccc4ccccc34)nc21 | 91.7% (active)
C[C@@H]1CCCCO[C@H](CN(C)S(=O)(=O)c2cccs2)[C@@H](C)CN([C@H](C)CO)C(=O)c2cc(NC(=O)Nc3ccccc3)ccc2O1 | 37.3% (inactive)
O=C(N1CCCCC1)[C@@]1(CCS(=O)(=O)c2ccccc2)N=C(c2ccc(OCCCO)cc2)O[C@H]1c1ccccc1 | 97.7% (active)
C[C@H]1CN([C@@H](C)CO)C(=O)Cc2cc(NC(=O)Cc3ccccc3)ccc2O[C@@H]1CN(C)Cc1ccc(Cl)c(Cl)c1 | 88.2% (active)
